KLF5 inhibitor: KLF5 expression inhibitors, primary screen, DLD-1 cells, luminescence; DLD-1 KLF5 promoter-luciferase reporter; inhibition, % at 5 µM; hit rate 0.23% among 290,000;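 active means inhibition above a per-plate limit of that plate's mean compound inhibition plus 3 SD, cut at about 60% in these data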;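 further: 0% = DMSO wells and 100% = LY294002 at 200 µM; higher means less KLF5 promoter-driven luciferase light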
GPR7 antag: GPR7 receptor antagonists, primary screen, cell-based, fluorescence, single concentration. GPR7-expressing cells, fluorescence antagonist assay. inhibition, % at 4.4 µM. hit rate 1.1% among 290,000; in the data active means inhibition above about 16%, passing the limit was not always enough;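 further: cells stimulated with the agonist NPW; 0% = agonist with vehicle and 100% = vehicle without agonist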
Target sequence (P48145 whole entry, looked up): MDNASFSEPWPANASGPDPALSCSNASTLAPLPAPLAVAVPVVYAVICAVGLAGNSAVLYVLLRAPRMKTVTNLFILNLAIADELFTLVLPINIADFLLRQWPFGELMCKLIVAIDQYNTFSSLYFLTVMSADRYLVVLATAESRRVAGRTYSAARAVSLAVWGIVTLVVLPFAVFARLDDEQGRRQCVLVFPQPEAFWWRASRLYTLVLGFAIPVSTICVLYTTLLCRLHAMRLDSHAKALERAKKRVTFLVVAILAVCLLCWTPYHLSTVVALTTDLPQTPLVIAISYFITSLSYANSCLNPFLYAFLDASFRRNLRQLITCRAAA
Ba/F3 V617F tox: reduced viability of JAK2V617F-dependent Ba/F3 cells, primary screen, JAK2V617F inhibitor project, cell-based, Ba/F3 EpoR-JAK2V617F, luminescence. ATP luminescence. inhibition, % at 5.6 µM. hit rate 1.1% among 220,000;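 active means inhibition above the campaign mean plus 3 SD over all tested compounds, cut at about 24% in these data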;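 further: cytokine-independent growth of Ba/F3 cells driven by EpoR plus mutant JAK2; 0% = DMSO-treated cells and 100% = JAK inhibitor I control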
FID counter: compounds displacing fluorescent DNA intercalator, primary screen, artefact control for HCV NS3 helicase inhibitor project, biochemical, FID fluorescence. AID 1845, 2009. inhibition, % at 7.9 µM. hit rate 0.17% among 290,000. DNA fluorescent intercalator displacement; in the data active means inhibition above about 37%;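 further: 0% = vehicle and 100% = reference compound; higher means more ethidium bromide displaced from hairpin DNA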
IEC-6 cytotox: cytotoxicity in IEC-6 intestinal epithelial cells, primary screen, cytotoxicity control for KLF5 inhibitor project, cell-based, luminescence. IEC-6 cytotoxicity, luminescence viability. hit rate 0.78% among 290,000. inhibition, % at 5 µM; in the data active means inhibition above about 22%;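 further: 0% = plate median of test compound wells and 100% = cytotoxic reference compound wells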
BaF3 parental: parental Ba/F3 cell viability inhibition, counter-screen for JAK2V617F inhibitor project, murine pro-B, CellTiter-Glo luminescence; CellTiter-Glo ATP luminescence; inhibition, % at 5.6 µM; hit rate 1.1% among 220,000;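 active means inhibition above a per-campaign cutoff, the mean inhibition of all tested compounds plus 3 SD, cut at about 27% in these data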;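 further: 0% = DMSO wells and 100% = JAK Inhibitor I control wells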
An asterisk follows results filed as active; . = not tested or not shown. This is a sample that favours compounds with a hit; in the whole collection about 2.6% have one here.

SMILES | KLF5 inhibitor | GPR7 antag | Ba/F3 V617F tox | FID counter | IEC-6 cytotox | BaF3 parental
Cc1cc(NC(=S)N(CCCN2CCN(C)CC2)Cc2ccco2)ccc1Cl | -16 | -4 | 35* | 17 | -5 | 27*
COc1ccc(NS(=O)(=O)c2ccc(N3CCOCC3)c(NC(=O)c3ccccc3Cl)c2)cc1 | 6 | 14 | 43* | -12 | 2 | 42*
S=C1SCN(Cc2cccnc2)CN1Cc1cccnc1 | -1 | -6 | 86* | -3 | 0 | 51*
C[N+]1(CC(=O)OC2CCCCCCCCCCC2)CCCC1 | -8 | -8 | 73* | 27 | 9 | 72*
CCOC(=O)c1cnc2ccccc2c1NCCO | 4 | -2 | -5 | 1 | -6 | 3
O=C(NCCCN1CCC(Cc2ccccc2)CC1)c1ccc2nc(N3CCOCC3)sc2c1 | -64 | -2 | 11 | 24 | 12 | 4
O=C(Nc1cccs1)Nc1c(F)c(F)cc(F)c1F | -8 | -11 | 30* | 1 | 4 | 43*
Cc1ccc(/C=N/NC(=O)c2cccs2)o1 | -75 | -2 | -1 | 4 | 5 | 5
COc1ccccc1N1CCN(C(=O)CCC(=O)O)CC1 | -35 | -5 | -4 | 1 | 4 | 5
CCOC(=O)C1CCN(C(=O)c2ccc(Cl)c(S(=O)(=O)N3CCOCC3)c2)CC1 | -27 | -9 | -5 | -12 | 1 | 92*
CSCCC(NC(=O)c1ccc(Cl)cc1)C(=O)OCC(C)=O (configuration not stated) | 18 | -3 | -3 | -3 | 6 | -2
Nc1cc(Cl)ccc1N1CCCC1 | -31 | -7 | 42* | 1 | -1 | 55*
Cc1[nH]n(-c2ccccc2)c(=O)c1/C=N/NC(=O)c1ccc(O)cc1O | -64 | 0 | . | -6 | -2 | .
COc1ccc(NC(=O)C2=Cc3ccccc3OC2)cc1 | -54 | 1 | 2 | 12 | -2 | 6
CCCc1cc(C(=O)Nc2cc(Br)ccc2O)no1 | -32 | -2 | 1 | 12 | -7 | 13
Cc1ccc(NC(=O)c2ccc(NCCCN3CCC(C)CC3)c([N+](=O)[O-])c2)cc1F | -21 | 1 | 4 | 41* | 3 | 9
CCc1nnc(NC(=O)CSc2nc(-c3ccc(OC)cc3)ns2)s1 | -36 | -12 | 0 | -1 | -2 | 3
O=C(Nc1ccc(OC(F)(F)F)cc1)C1CC(c2ccc(F)cc2)=NO1 (configuration not stated) | 5 | -6 | 7 | -4 | 2 | 5
O=C(Nc1ccc(Cl)cc1)Nc1ccc(N2CCCC2)c(S(=O)(=O)Nc2ccccc2Cl)c1 | -25 | -5 | 53* | 4 | 4 | 37*
O=C(COc1ccc(-n2cnnn2)cc1)N1CCN(c2ccc(F)cc2)CC1 | -17 | 21 | -3 | -17 | 4 | 4
[2H]c1c([2H])c([2H])c(-c2nc(N3CCCCCC3)sc2C(=O)c2ccccc2)c([2H])c1[2H] | -20 | 4 | 4 | -12 | -4 | 95*
CCN(CC)C1CCN(C(=O)CCc2nnc(CCc3ccccc3)o2)C1 (configuration not stated) | -37 | -8 | -1 | 0 | 0 | 1
Cc1nn(C)c(C)c1CN(C)S(=O)(=O)c1ccc2ccccc2c1 | -23 | 14 | 46* | -28 | 14 | 46*
CCN(CC)CCNC(=S)Nc1ccc2nc(N3CCN(C)CC3)cc(C)c2c1 | -29 | 1 | . | 44* | -3 | .
Cc1ccc(C)c(NC(=O)C(Sc2nnc(-c3cccs3)o2)c2ccccc2)c1 (configuration not stated) | -1 | 0 | 89* | 0 | 11 | 72*
SMILES | KLF5 inhibitor | GPR7 antag | Ba/F3 V617F tox | FID counter | IEC-6 cytotox | BaF3 parental
Fc1ccc2nc(C3CCCCN3Cc3nc(CC4CC4)no3)[nH]c2c1 (configuration not stated) | -12 | 19* | 3 | -5 | 6 | 6
Cc1cc(NC(=O)COC(=O)c2ccc(S(=O)(=O)N3CCCc4ccccc43)cc2)no1 | 63* | 6 | 63* | -10 | 2 | 49*
CN(C)c1ccc(/C=C(\C#N)C(=O)c2ccccc2)cc1 | 1 | 29* | 0 | -10 | 6 | 1
O=C(Nc1ccc2ccccc2c1)c1ccc(Cl)cc1 | -88 | 8 | . | -3 | -1 | .
CC(OC(=O)c1ccccc1Nc1ccc(SC(F)F)cc1)C(N)=O (configuration not stated) | 7 | -12 | 5 | -17 | 28* | 12
Cc1oc(-c2ccc(Cl)cc2)nc1CN1CCC(C(=O)NCc2cccnc2)CC1 | -8 | -8 | 4 | 7 | 5 | 4
CCCCOC(=O)C[N+](C)(C)CCOC1CC2CCC1(C)C2(C)C (configuration not stated) | -14 | -2 | 54* | 23 | 2 | 58*
CN1CCN(c2ccc(NC(=O)c3ccc4c(c3)OCO4)cc2)CC1 | -81 | -12 | -1 | 7 | -4 | 1
CN1/C(=C/C(=O)c2nc(S(C)(=O)=O)ncc2Cl)C(C)(C)c2ccccc21 | -30 | 4 | 87* | -11 | -4 | 92*
CCOC(=O)N1CCC2(CC1)CC(=O)c1cc(O)ccc1O2 | -10 | 18* | -6 | -12 | -6 | 0
O=C(OCCN1C(=O)c2cccc3c(N4CCOCC4)ccc(c23)C1=O)c1ccccc1Cl | -6 | 0 | 4 | -3 | 5 | 7
Cc1cccc(NC(=S)N=Nc2c(O)[nH]c3ccccc23)c1 | -12 | -1 | -2 | -4 | 38* | 4
Cc1ccc2nc(-c3ccc(NC(=S)NC4CC(C)(C)NC(C)(C)C4)cc3)sc2c1 | -128 | 52* | 2 | 29 | 4 | 10
CCOC(=O)C(NC(=O)CC)(Nc1cc(C)on1)C(F)(F)F (configuration not stated) | -17 | -9 | 0 | -3 | -2 | 7
COc1ccccc1N1CCN(CC(=O)Nc2ccc(CN3CCCCC3)cc2)CC1 | -4 | -8 | 6 | 27 | 7 | 8
O=C(/C=C/c1cccs1)Nc1ccc(Br)cn1 | 23 | 16 | 74* | 6 | 81* | 71*
Cc1ccc2nc3c(c(N)c2c1)CCN3C | -1 | 6 | . | 42* | 13 | .
COc1ccc(/C=c2/sc3n(c2=O)C(c2ccccc2OC)C2=C(N=3)c3ccccc3CC2)cc1O (configuration not stated) | 6 | 1 | 11 | -23 | -2 | 29*
O=c1[nH]c(-c2ccccn2)nc2ccccc12 | -126 | 4 | -2 | -5 | 8 | 8
COc1cc2c(cc1OC)C(C)N(C(=O)c1cc3c(C)cc(C)cc3[nH]1)CC2 (configuration not stated) | 4 | -42 | . | -41 | 13 | .
NC(=O)COC(=O)c1ccccc1Nc1ccc(SC(F)F)cc1 | -41 | -3 | -4 | -9 | 16 | 2
COC(=O)Cn1c(C(=O)N2CCCC2)cc2c1C[C@H]1CN(C(=O)c3ccccc3)[C@@](Cc3ccc(F)cc3)(C(=O)OC)[C@@H]21 | -6 | -9 | 4 | -62 | -7 | 6
CCN(CC)CCNC(=S)Nc1ccc2nc(N3CCOCC3)cc(C)c2c1 | -28 | 4 | . | 15 | 9 | .

High-throughput results deposited in PubChem by The Scripps Research Institute Molecular Screening Center.
